We go through 22 compounds from PubChem BioAssay (NCATS).

Records with an inconclusive call do not appear. Active and inactive are the calls of the source. Unless noted, the call rests on the fitted dose curve; in most records, active means well fitted curve in the direction sought with a large enough effect; inconclusive means small, poorly fitted or top-dose-only effect, or another doubt; inactive means no such curve, though single readings can be large; an effect the other way counts as inactive or inconclusive.

Assay [1] concerns the target Ubiquitin carboxyl-terminal hydrolase 1 (Homo sapiens) (UniProt O94782). As to the kind of experiment: Inhibitors of USP1/UAF1: Pilot qHTS (AID 504865). Further: nearly all actives have a fitted effect of over 35% in size. Further: potency means the concentration at half of the fitted maximal effect. The method, boiled down:
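USP1/UAF1 complex (1nM) preincubated with compound 15 min at room temperature, then Ub-Rho substrate (150nM final) added. Fluorescence read kinetically at 480/540 nm, 6 reads every 60 seconds. Buffer: 50mM HEPES pH 7.8, 0.5mM EDTA, 0.1 mg/ml BSA, 1mM TCEP, 0.01% Tween-20.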
In general terms: In qHTS, concentration-response curves come from the screen itself.

A short description of assay [2]: S16 Schwann cell PMP22 intronic element firefly luciferase assay (AID 624032). Further: nearly all actives have a fitted effect of over 30% in size. Further: potency means the concentration at half of the fitted maximal effect. The procedure, abridged:
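Rat S16 Schwann cells stably carrying a PMP22 intronic element-driven Fluc reporter were seeded overnight, then exposed to compounds for 24 h at 37 °C. Luminescence was normalized to PTC124 (positive control) and DMSO (0% activity).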

The nature of assay [3]: S16 Schwann cell PMP22 intronic element beta-lactamase assay (AID 624044; calls by dose curve; further: nearly all actives have a fitted effect of over 15% in size; further: potency means the concentration at half of the fitted maximal effect;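 on ratio activity, negative = inhibition: 0% = DMSO and -100% = potassium clavulanate positive control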). Conditions: S16 rat Schwann cells, PMP22 element beta-lactamase FRET, 24 h; ratio activity, negative = inhibition: at 38.3 µM (top of the series). The method, boiled down:
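Beta-lactamase reporter under a PMP22 intronic regulatory element in stable S16 rat Schwann cells; 24 h compound exposure. 460 nm blue signal normalized between DMSO (0%) and potassium clavulanate, with 535 nm FRET tracking viability; curves classed by r2 and response.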

For assay [4], the system named is DFO2036. As to the kind of experiment: qHTS profiling for inhibitors of Plasmodium falciparum proliferation (AID 504749). Further: nearly all actives have a fitted effect of over 60% in size. Further: potency means the concentration at half of the fitted maximal effect.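 On activity, negative = inhibition: 0% = DMSO vehicle and full inhibition = artemisinin control.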 Conditions: P. falciparum in erythrocytes, SYBR Green DNA, 72 h; series mostly up to 28.7 µM. The method, boiled down:
(§1)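 Quantitative HTS: compounds pinned into medium, infected erythrocytes added (0.3% parasitemia, 2.5% hematocrit), 72 h culture at 37 C under 5% CO2. Saponin/Triton lysis with SYBR Green I, overnight RT, then fluorescence read.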

Assay [5] deals with W2. The assay is described as above. Conditions: P. falciparum in erythrocytes, SYBR Green DNA, 72 h; series mostly up to 28.7 µM. The method, boiled down:
as §1

Assay [6] is described as follows: S16 Schwann cell viability assay (CellTiter-Glo assay) (AID 624031).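 Further: plate controls were DMSO-treated cells for no effect and cell-free wells for full effect; nearly all actives have a fitted effect of over 70% in size.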 The procedure, abridged:
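Native S16 Schwann cells (rat), serum-containing medium, overnight attachment then 24 h drug exposure at 37 °C/5% CO2. CellTiter-Glo ATP signal; normalized to cell-free and vehicle wells.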
For orientation: ATP-based viability assays read luminescence as a measure of living cells.

Assay [7] addresses Cytochrome P450 3A4 (Homo sapiens) (UniProt P08684). As to the kind of experiment: qHTS Assay for Inhibitors and Substrates of Cytochrome P450 3A4 (AID 884). Further: on the % scale 0 is the no-effect control and ±100 the full control effect; nearly all actives have a fitted effect of over 50% in size. The procedure, abridged:
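Luminescent readout of luciferin produced by CYP3A4 (20 nM) dealkylation of Luciferin-PPXE, 25 uM (its KM). NADPH-driven reaction ran 60 min at RT after 10 min compound preincubation; data scaled to 57 uM ketoconazole as 100% inhibition.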

Assay [8] can be described thus: Confirmation and Secondary Assay for Modulators of Hemoglobin Beta Chain Splicing at IVS2 705 locus (AID 930).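 Further: HeLa cells stably expressing the EGFP-705 splicing reporter; GFP fluorescence per well restored by corrected splicing of the IVS2-705 intron in EGFP; % of control where 0% means no effect.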 The procedure, abridged: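 Stable HeLa line with EGFP disrupted by mutant beta-globin intron 2 (705). Overnight attachment, then 2 days of compound at 37C, 5% CO2. Signal: peak GFP intensity summed over objects 5-250 µm.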
Assay [9] deals with Tumor susceptibility gene 101 protein (Homo sapiens) (UniProt Q99816). As to the kind of experiment: qHTS Assay for Iinhibitors of HIV-1 Budding by Blocking the Interaction of PTAP/TSG101: Hit Validation (AID 651600). Further: on the % scale 0 is the no-effect control and ±100 the full control effect; nearly all actives have a fitted effect of over 70% in size. The method, boiled down:
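Fluorescence polarization binding assay: Tsg101 binding domain (10 uM final) pre-dispensed with compounds, then FITC-labeled PTAP-motif peptide (50 nM final) added; 20 min at r.t. in HEPES pH 7.5 buffer with NaCl, Tween 20, EDTA, TCEP.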

Sequence of Cytochrome P450 3A4 (Homo sapiens) (P08684 whole entry, looked up): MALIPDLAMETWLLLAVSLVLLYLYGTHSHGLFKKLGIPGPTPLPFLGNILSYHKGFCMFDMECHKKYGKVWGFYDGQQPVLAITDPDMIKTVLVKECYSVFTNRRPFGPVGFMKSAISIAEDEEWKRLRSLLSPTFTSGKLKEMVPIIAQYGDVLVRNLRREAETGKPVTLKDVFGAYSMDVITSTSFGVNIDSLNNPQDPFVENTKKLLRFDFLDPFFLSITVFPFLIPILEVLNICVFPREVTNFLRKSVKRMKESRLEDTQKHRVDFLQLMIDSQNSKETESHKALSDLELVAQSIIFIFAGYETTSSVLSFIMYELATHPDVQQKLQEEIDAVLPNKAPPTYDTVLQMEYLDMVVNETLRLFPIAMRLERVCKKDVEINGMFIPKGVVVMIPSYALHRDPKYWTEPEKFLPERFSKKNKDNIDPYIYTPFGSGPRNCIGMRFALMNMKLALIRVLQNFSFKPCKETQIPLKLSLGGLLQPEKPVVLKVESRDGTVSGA
Sequence of Ubiquitin carboxyl-terminal hydrolase 1 (Homo sapiens) (O94782 whole entry, looked up): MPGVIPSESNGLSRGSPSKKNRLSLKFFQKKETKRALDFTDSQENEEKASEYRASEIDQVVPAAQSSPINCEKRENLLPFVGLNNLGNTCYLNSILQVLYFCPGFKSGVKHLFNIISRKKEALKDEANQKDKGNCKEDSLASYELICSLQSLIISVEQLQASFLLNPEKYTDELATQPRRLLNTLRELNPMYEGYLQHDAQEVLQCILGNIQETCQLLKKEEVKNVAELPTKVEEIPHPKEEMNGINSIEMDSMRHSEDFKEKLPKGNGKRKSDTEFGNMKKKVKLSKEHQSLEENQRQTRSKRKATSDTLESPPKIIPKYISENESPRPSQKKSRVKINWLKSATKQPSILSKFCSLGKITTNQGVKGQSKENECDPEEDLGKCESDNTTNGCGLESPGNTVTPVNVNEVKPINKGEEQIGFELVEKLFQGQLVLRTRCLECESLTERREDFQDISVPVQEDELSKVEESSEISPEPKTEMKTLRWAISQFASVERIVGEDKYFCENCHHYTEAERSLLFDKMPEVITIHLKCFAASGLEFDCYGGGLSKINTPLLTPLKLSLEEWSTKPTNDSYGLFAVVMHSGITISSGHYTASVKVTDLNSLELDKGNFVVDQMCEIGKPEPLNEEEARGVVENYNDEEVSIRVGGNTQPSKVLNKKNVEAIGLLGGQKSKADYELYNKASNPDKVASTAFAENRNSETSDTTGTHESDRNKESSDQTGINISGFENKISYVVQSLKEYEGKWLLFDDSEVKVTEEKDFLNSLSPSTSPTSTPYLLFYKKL
Sequence of Tumor susceptibility gene 101 protein (Homo sapiens) (Q99816 whole entry, looked up, the tested form may be a part): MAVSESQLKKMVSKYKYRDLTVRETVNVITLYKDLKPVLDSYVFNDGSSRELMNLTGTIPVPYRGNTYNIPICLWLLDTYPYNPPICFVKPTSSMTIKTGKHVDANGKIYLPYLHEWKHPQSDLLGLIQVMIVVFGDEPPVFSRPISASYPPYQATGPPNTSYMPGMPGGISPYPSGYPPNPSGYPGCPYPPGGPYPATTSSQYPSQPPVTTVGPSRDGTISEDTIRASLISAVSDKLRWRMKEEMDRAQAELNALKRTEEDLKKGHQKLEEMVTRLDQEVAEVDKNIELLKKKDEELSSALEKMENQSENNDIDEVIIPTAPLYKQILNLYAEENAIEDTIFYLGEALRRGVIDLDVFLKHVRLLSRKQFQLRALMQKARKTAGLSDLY

Take `O=C1NC(=O)C2C3C=CC(C3)C12` (configuration not stated): the Potency result in assay [1], in assay [2], in [3], in assay [4] and in assay [5] was “inactive” in each case.

`OC[C@@H]1O[C@](CO)(O[C@H]2O[C@H](CO)[C@@H](O)[C@H](O)[C@H]2O)[C@H](O)[C@H]1O`: the Potency result in assay [1], in assay [6], in assay [3], in [4] and in assay [5] was “inactive” throughout.

`OCC1O[C@H](Oc2ccc(O)cc2)C(O)C(O)C1O` (some centres not stated): the Potency entry in [7], in assay [8], in assay [1], in [6], in assay [2] and in assay [4] was “inactive” throughout. Also, in [5], the Potency entry was “inactive”.

For `CC1(C)SC2C(NC(=O)C(C(=O)O)c3ccccc3)C(=O)N2C1C(=O)O` (configuration not stated), the Potency entry in [7], in assay [8], in assay [1], in assay [6], in assay [2] and in assay [3] was “inactive” in each case. The Potency result in assay [4] and in [5] was “inactive” each time.

For the compound `COc1cc2c(cc1O)CCN[C@@]21CS[C@H]2c3c(OC(C)=O)c(C)c4c(c3C(COC1=O)N1C2C2c3c(cc(C)c(OC)c3O)CC([C@@H]1O)N2C)OCO4` (some centres not stated), the Potency entry in assay [6] and in assay [2] was “inactive” each time. Moreover, the Potency is 0.0009 µM (active) in assay [4] and 0.0004 µM (active) in assay [5].

In the case of `C=CC1CN2CCC1CC2[C@@H](O)c1ccnc2ccc(OC)cc12` (some centres not stated), the Potency entry in assay [6] and in assay [3] was “inactive” each time. For the same compound, the Potency in [2] is 32.2 µM (active); in assay [4] it was 0.708 µM (active); in assay [5], 0.19 µM (active).

Regarding `OCCN1CC(O)C(O)C(O)C1CO` (configuration not stated), the Potency result in assay [7], in assay [8], in assay [1], in [6], in assay [3] and in assay [4] was “inactive” in each case. Besides, the Potency entry in [5] was “inactive”.

With `O=C1C(I)=CC(=C(c2cc(I)c(O)c(I)c2)c2ccccc2C(=O)O)C=C1I`, the Potency entry in assay [6], in [3], in assay [4] and in [5] was “inactive” throughout.

On to `COc1cccc2c1C(=O)c1c(O)c3c(c(O)c1C2=O)C[C@@](O)(C(=O)CO)C[C@@H]3OC1CC(N)C(O)C(C)O1` (some centres not stated), for which the Potency in assay [1] is 50.1 µM (active); in [3], 0.354 µM (active); in assay [4], 2 µM (active); in assay [5] it was 0.675 µM (active). For the same compound, the Potency result in [6], in assay [2] and in assay [9] was “inactive” throughout.

Take `CC(O)C1CCC2C3CCC4CC(O)CCC4(C)C3CCC12C` (configuration not stated): the Potency result in [1], in [6], in assay [3], in assay [4] and in assay [5] was “inactive” in each case.

Regarding `Cc1ccccc1N1C(=O)c2cc(N)ccc2N/C1=C\F`, the Potency result in [1], in assay [2] and in [4] was “inactive” each time.

Take `C[n+]1c2cc(N)ccc2cc2ccc(N)cc21`: the Potency result in assay [6] and in [3] was “inactive” in each case. The Potency in assay [4] was 0.355 µM (active); in assay [5], 0.757 µM (active).

For `CCCCC(=O)OCC(=O)[C@]1(O)Cc2c(O)c3c(c(O)c2[C@H](OC2CC(NC(=O)C(F)(F)F)C(O)C(C)O2)C1)C(=O)c1c(OC)cccc1C3=O` (some centres not stated), in [6], the Potency result is “inactive”. The Potency is 0.721 µM (active) in [2], 2.51 µM (active) in assay [3], 2.51 µM (active) in assay [4] and 1.51 µM (active) in assay [5].

For the compound `C=C[C@H]1CN2CCC1C[C@H]2[C@H](O)c1ccnc2ccc(OC)cc12` (some centres not stated), the Potency entry in [6] and in assay [2] was “inactive” in each case. Moreover, in assay [3], the ratio activity, negative = inhibition was -10.4% (active). Besides, the values for the Potency in assay [4] and in assay [5] were 0.631 µM (active) and 0.338 µM (active), respectively.

`CC1OC(OC2CCC3(C)C(CCC4C3CC(O)C3(C)C(C5=CC(=O)OC5)CCC43O)C2)CC(O)C1OC1CC(O)C(OC2CC(O)C(OC3OC(CO)C(O)C(O)C3O)C(C)O2)C(C)O1` (configuration not stated): the Potency entry in [1], in assay [6], in assay [2], in assay [3], in assay [4] and in [5] was “inactive” throughout.

As for `CCCCCCCCCCCCCCCC(=O)OC[C@H](O)[C@H]1OC[C@@H](O)[C@@H]1O`, the Potency entry in assay [1], in assay [6], in [3], in [4] and in [5] was “inactive” throughout.

In the case of `O=C(O)CC(O)CC(O)/C=C/c1c(C2CC2)nc2ccccc2c1-c1ccc(F)cc1` (configuration not stated), the Potency entry in [1], in assay [6], in [3], in assay [4] and in assay [5] was “inactive” throughout.

In the case of `CC1(C)OC[C@@H]2O[C@@]3(C(=O)O)OC(C)(C)O[C@@H]3[C@@H]2O1`, the Potency entry in assay [1], in [6], in assay [2], in [3] and in [4] was “inactive” throughout.

On to `NC(=O)C1CC2(NC(=O)NC2=O)c2cc(F)ccc2O1` (configuration not stated), for which the Potency entry in [1], in assay [6], in assay [2], in assay [4] and in assay [5] was “inactive” each time.

As for `C=NC(C(=O)NC1C(=O)N2C1SC(C)(C)C2C(=O)O)c1ccccc1` (configuration not stated), the Potency result in assay [8], in assay [6], in assay [2], in assay [3], in assay [4] and in assay [5] was “inactive” in each case.

As to `C[C@H]1OC(OC2C(O)[C@@H](O)C(OC3C(O)[C@@H](O)C(O)O[C@@H]3CO)O[C@@H]2CO)[C@H](O)C(O)C1N[C@H]1C=C(CO)[C@@H](O)[C@H](O)C1O` (some centres not stated), the Potency entry in assay [1], in [6], in [2], in assay [3], in assay [4] and in assay [5] was “inactive” throughout.

On to `CC1(Cn2ccnn2)[C@H](C(=O)O)N2C(=O)C[C@H]2S1(=O)=O` (some centres not stated), for which the Potency entry in assay [1], in [6], in assay [2], in [4] and in [5] was “inactive” each time.
